Measurements as given in the supplement of paper PMC13380429.

System: Vero E6 infected with SARS-CoV-2
Assay: inhibition of SARS-CoV-2 cytopathic effect; higher = more antiviral protection, active = above 15
Conditions: 48 h

Measured: inhibition of SARS-CoV-2 cytopathic effect

C[C@@H](O)[C@H]1C(=O)N2C(C(=O)O)=C(SCCNC=N)C[C@H]12 [imipenem]
inactive: 1 nM 2.08% | 8.33 nM 10% | 100 nM 9.32% | 833.33 nM 2.66% | 10000 nM 4.17%

CN1CCN(C(=O)O[C@H]2c3nccnc3C(=O)N2c2ccc(Cl)cn2)CC1
inactive: 1 nM 0.72% | 8.33 nM 1.71% | 100 nM 2.86% | 833.33 nM 2.34% | 10000 nM 0.85%

Cc1cc(C)cc(NC(=O)Cc2ccc(OC(C)(C)C(=O)O)cc2)c1 [efaproxiral]
inactive: 1 nM -0.22% | 8.33 nM -2.52% | 100 nM 1.44% | 833.33 nM 1.37% | 10000 nM -1.51%

O=c1cc[nH]c(=S)[nH]1 [2-thiouracil]
inactive: 1 nM 3.22% | 8.33 nM 2.55% | 100 nM 2.51% | 833.33 nM 0.11% | 10000 nM -0.68%

CC(C)C[C@@H](NC(=O)[C@H](C)NC(=O)CNC(=O)[C@@H](NC=O)C(C)C)C(=O)N[C@@H](C)C(=O)N[C@@H](C(=O)N[C@H](C(=O)N[C@@H](C(=O)N[C@@H](Cc1c[nH]c2ccccc12)C(=O)N[C@H](CC(C)C)C(=O)N[C@@H](Cc1c[nH]c2ccccc12)C(=O)N[C@H](CC(C)C)C(=O)N[C@@H](Cc1c[nH]c2ccccc12)C(=O)N[C@H](CC(C)C)C(=O)N[C@@H](Cc1c[nH]c2ccccc12)C(=O)NCCO)C(C)C)C(C)C)C(C)C [gramicidin]
inactive: 1 nM 0.05% | 8.33 nM 0.15% | 100 nM 0.36% | 833.33 nM -1.18% | 10000 nM 2.22%

CC1(C)OC2(C)C(O)CC1CC2O (stereo not given) [epomediol]
inactive: 1 nM 7.71% | 8.33 nM 1.77% | 100 nM 4.4% | 833.33 nM 1.92% | 10000 nM 3.17%
